Screening data from PubChem BioAssay.
Most compounds without a hit are left out; they make up all but 8.1% or so of the library.
KB-3-1 tox: KB-3-1 parental cell cytotoxicity; Potency, µM (doses to about 46.1 µM), usual class: cytotoxic; 1.4% of 400,000 active; AID 1347075; KB-3-1 viability, CellTiter-Glo ATP luminescence, 72 h; also: nearly all actives have a fitted effect of over 60% in size
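Cytotoxicity measured as CellTiter-Glo luminescence after 72 h at 37 C. Compound titrations were pinned onto drug-naive KB-3-1 parental adenocarcinoma cells grown in DMEM with 10% FBS, and normalized data fitted to concentration-response curves.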
MCF10A rereplic: induces DNA re-replication in MCF 10a normal breast cells; 2.9% of 350,000 active; AID 624296; MCF 10A DNA re-replication, Hoechst nuclear intensity, 48 h; Potency, µM (highest dose often 46.1 µM), hits mostly activators; also: nearly all actives have a fitted effect of over 50% in size
SW480 rereplic: induces DNA re-replication in SW480 colon adenocarcinoma cells. SW480 DNA re-replication, Hoechst DNA content imaging, 48 h. Potency, µM (highest dose often 46.1 µM), actives largely listed as activators. 1.8% of 340,000 active; also: nearly all actives have a fitted effect of over 55% in size
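Readout is total intensity of Hoechst-stained nuclei, excited at 405 nm and collected at 500-530 nm. Compound treatment lasted 48 hr at 37 C in 5% CO2 before staining.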
KB-V1 MDR tox: KB-V1 MDR subline cytotoxicity. KB-V1 MDR cells viability, CellTiter-Glo, 72 h. Potency, µM (series often up to 46.1 µM), hits mostly cytotoxic. 3.4% of 400,000 active; also: nearly all actives have a fitted effect of over 60% in size
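Cells of the MDR subline KB-V1 are plated, dosed with compound at multiple concentrations, and incubated 72 h at 37 degrees C; CellTiter-Glo is then added and luminescence read after 10 min.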
ELG1 DNA repair: blocks ELG1-dependent DNA repair in HEK293T cells. Potency, µM (top dose mostly 46.1 µM), most hits filed as inhibitors. 2.3% of 330,000 active. HEK293T ELG1-luciferase reporter, luminescence, 16 h; DNA damage induced by 5-fluorouridine; also: nearly all actives have a fitted effect of over 55% in size
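Step one: seed 2,000 cells per well. Step two: pin-transfer compound or DMSO alongside 5-fluorouridine. Step three: incubate 16 hr, 37 °C, 5% CO2. Step four: add ONE-Glo, wait 30 min, read luminescence.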
Large screens that a line does not name were inactive; ! = not confirmed by another sample. Calls follow the shape of the dose curve; as a rule, active = well fitted curve in the direction sought with a large enough effect; inconclusive = small, poorly fitted or top-dose-only effect, or another doubt; inactive = no such curve, though single readings can be large; an effect the other way counts as inactive or inconclusive.

CCc1cc2c(=O)n(C(C)C(=O)OC3CCCCC3)cnc2s1 (configuration not stated)	MCF10A rereplic inconclusive, KB-V1 MDR tox inconclusive, ELG1 DNA repair inconclusive
CCOc1ccc(-c2cc(C)[n+](CCN3CCOCC3)c(-c3ccc(OCC)cc3)c2)cc1	KB-3-1 tox inconclusive, SW480 rereplic inconclusive, ELG1 DNA repair 16µM
C=C(C=O)C[C@@H]1C[C@H](O)C2OC3C[C@]4(C)OC5/C=C\CC6OC7C(CC=CCC6OC5CCCC4OC3CC2O1)OC1CC2OC3CC(=O)OC3C[C@@H](C)C[C@@]2(C)OC1C[C@@H]7C (some centres not stated)	KB-3-1 tox 4.6µM, MCF10A rereplic 0.73µM, KB-V1 MDR tox 8.2µM, ELG1 DNA repair 4.1µM
O=P(Nc1ccccc1)(Nc1ccccc1)Oc1ccccc1	ELG1 DNA repair inconclusive
CC1CCC/C=C/C2CC(O)CC2C(O)/C=C/C(=O)O1 (configuration not stated)	KB-3-1 tox inconclusive, MCF10A rereplic inconclusive, SW480 rereplic 0.1µM, KB-V1 MDR tox inconclusive, ELG1 DNA repair 0.65µM
O=C(O)CSCC(=O)N(Cc1ccccc1)c1nc(-c2ccccc2)c(-c2ccccc2)s1	MCF10A rereplic inconclusive
C#CCN[C@H](C)Cc1ccccc1	MCF10A rereplic inconclusive, SW480 rereplic 3.2µM
CC(=O)c1ccc2c(c1)C1C(Cl)C(Sc3ccccc3[N+](=O)[O-])CC1C(c1ccccc1[N+](=O)[O-])N2 (configuration not stated)	ELG1 DNA repair 4.1µM
COc1cc2c(cc1OC)[C@@]13CCN4CC5=CCOC6CC(=O)N2C1[C@H]6[C@@H]5C[C@@H]43 (some centres not stated)	none (no result: KB-3-1 tox, KB-V1 MDR tox, ELG1 DNA repair)
C#CCN1CC(=O)N(COC(=O)[C@@H]2[C@@H](C=C(C)C)C2(C)C)C1=O	none (no result: KB-3-1 tox, KB-V1 MDR tox, ELG1 DNA repair)
c1cncc(CNC2CCCCC2)c1	KB-V1 MDR tox inconclusive
CC(C)(C)N1CC(C(=O)c2ccccc2)C1c1ccccc1 (configuration not stated)	KB-V1 MDR tox 16µM (no result: ELG1 DNA repair)
O=c1c2ccccc2nc(/C=C\c2ccc(F)cc2)n1-c1ccccc1F	KB-3-1 tox inconclusive (no result: MCF10A rereplic, SW480 rereplic, ELG1 DNA repair)
Cc1ccc(CN2C3CCCC2CC(NC(=O)c2ccc(C)cc2)C3)cc1 (configuration not stated)	MCF10A rereplic inconclusive
C[C@]12CC[C@H](O)C[C@H]1CC[C@@H]1[C@@H]2C[C@@H](O)[C@]2(C)[C@@H](C3=CC(=O)OC3)CC[C@]12O	KB-3-1 tox 1.3µM, MCF10A rereplic inconclusive, SW480 rereplic inconclusive, KB-V1 MDR tox 1.6µM, ELG1 DNA repair inconclusive
CCOC(=O)[C@]12Cc3cc(C)ccc3[C@H]1N(C1CCCCC1)C(=O)c1ccccc12	KB-3-1 tox 1.6µM, KB-V1 MDR tox 2.6µM (no result: MCF10A rereplic, SW480 rereplic, ELG1 DNA repair)
CCCCCCn1c(=O)c(C(=O)Nc2ccncc2)c(O)c2ccccc21	none (no result: KB-3-1 tox, MCF10A rereplic, SW480 rereplic, KB-V1 MDR tox)
CCc1cc(=O)oc2c(C)c(OCC(=O)N3CCC[C@@H]3C(=O)O)ccc12	ELG1 DNA repair inconclusive
O=C(COc1ccccc1F)N1CCN(Cc2cc(=O)n3nc(-c4ccccc4Cl)sc3n2)CC1	none (no result: MCF10A rereplic, SW480 rereplic, ELG1 DNA repair)
Nc1ccc(N)cc1	none (no result: KB-3-1 tox, KB-V1 MDR tox, ELG1 DNA repair)
O=C1CN=C(c2ccccc2)c2cc(Cl)ccc2N1Cc1ccc(Cl)cc1	KB-3-1 tox inconclusive, KB-V1 MDR tox 15µM (no result: MCF10A rereplic, SW480 rereplic, ELG1 DNA repair)
CC(C)NS(=O)(=O)c1ccc(OCC(=O)N2CCN(Cc3ccc4c(c3)OCO4)CC2)c(Cl)c1	ELG1 DNA repair 12µM
Cc1ccc(CN2C(=O)CN=C(c3ccccc3)c3ccccc32)cc1	KB-3-1 tox inconclusive, KB-V1 MDR tox 18µM
C=C(C)[C@H]1Cc2c(ccc3c2O[C@@H]2COc4cc(OC)c(OC)cc4[C@@H]2C3=O)O1	MCF10A rereplic 3.9µM!, SW480 rereplic inconclusive (no result: KB-3-1 tox, KB-V1 MDR tox, ELG1 DNA repair)
C[C@H]1O[C@@H](O[C@H]2[C@@H](O)C[C@@H](O[C@H]3[C@@H](O)C[C@H](O[C@H]4CC[C@@]5(C)[C@H](CC[C@@H]6[C@@H]5CC[C@]5(C)[C@@H](C7=CC(=O)OC7)CC[C@]65O)C4)O[C@@H]3C)O[C@@H]2C)C[C@H](O)[C@@H]1O	KB-3-1 tox 0.01µM, KB-V1 MDR tox inconclusive (no result: MCF10A rereplic, SW480 rereplic, ELG1 DNA repair)
CCOC(=O)[C@]12Cc3cc(Cl)ccc3[C@H]1N(C1CCCCC1)C(=O)c1cc(OC)ccc12	KB-3-1 tox 1µM, KB-V1 MDR tox 5.8µM (no result: MCF10A rereplic, SW480 rereplic, ELG1 DNA repair)
c1ccc(OCc2ccc(CCCN3CCOCC3)cc2)cc1	MCF10A rereplic 24µM!, ELG1 DNA repair inconclusive
C/C(=N\Nc1ccccc1)c1c(O)n(-c2ccccc2)c(=O)[nH]c1=O	MCF10A rereplic inconclusive, ELG1 DNA repair inconclusive
Cc1cc(C=C2C(=O)N(C)C(=O)N(C)C2=O)c(C)n1-c1ccccc1	none
C=CCN1C(=O)NC(=O)/C(=C/c2ccc(OC)c(COc3ccc(NC(C)=O)cc3)c2)C1=O	KB-3-1 tox inconclusive, MCF10A rereplic inconclusive, SW480 rereplic 16µM, KB-V1 MDR tox inconclusive
NC(=O)C[N+]1(CC#CC(O)(c2ccccc2)c2ccccc2)CCCC1	MCF10A rereplic inconclusive
